The target in experiment [1] is Retinoic acid receptor RXR-alpha (Homo sapiens) (UniProt P19793). Briefly: OT_NURR1_NURR1RXRa_1440: Odyssey Thera (OT) 24-hour HEK293T Protein Complementation Assay for Nurr1/retinoid X receptor (RXR) (AID 2283386; active = hit-call score of the fitted dose curve at least 0.9, where 1 is the maximum). A digest of the protocol: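 Steps: fragment-tagged Nurr1 and RXRα expressed in HEK293T; compounds added; after 24 h, complemented reporter quantified by fluorescence intensity; signal increase over DMSO fitted as the single endpoint.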
Sequence of Retinoic acid receptor RXR-alpha (Homo sapiens) (P19793 whole entry, looked up, the tested form may be a part): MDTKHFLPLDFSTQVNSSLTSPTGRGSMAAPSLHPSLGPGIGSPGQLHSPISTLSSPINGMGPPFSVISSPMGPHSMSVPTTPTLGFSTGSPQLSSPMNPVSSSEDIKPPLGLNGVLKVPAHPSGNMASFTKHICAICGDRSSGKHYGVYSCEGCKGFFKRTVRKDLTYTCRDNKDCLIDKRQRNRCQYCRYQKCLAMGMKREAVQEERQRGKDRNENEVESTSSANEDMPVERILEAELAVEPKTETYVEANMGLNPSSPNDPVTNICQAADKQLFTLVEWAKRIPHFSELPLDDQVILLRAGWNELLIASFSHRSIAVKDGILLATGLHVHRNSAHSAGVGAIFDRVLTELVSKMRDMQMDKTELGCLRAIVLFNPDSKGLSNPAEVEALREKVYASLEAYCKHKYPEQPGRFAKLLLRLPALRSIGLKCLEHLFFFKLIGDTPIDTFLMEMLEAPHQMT

The target of experiment [2] is Peroxisome proliferator-activated receptor gamma (Homo sapiens) (UniProt P37231). The experiment is described as follows: OT_PPARg_PPARgSRC1_0480: Odyssey Thera (OT) 8-hour Protein-Complementation Assay for Peroxisome Proliferator-activated Receptor Gamma / SRC-1 Co-activator (AID 2283387; active = hit-call score of the fitted dose curve at least 0.9, where 1 is the maximum;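 also: nuclear to cytoplasmic split Venus YFP fluorescence ratio reporting PPARg SRC-1 interaction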). The procedure, abridged:
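Protein-fragment complementation in HEK293T: Venus YFP halves (residues 1-158, 159-239, mutated to IFP1/IFP2) fused to PPARg/SRC-1. 8 h exposure; N/C ratio at 488 nm; DMSO negative control.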

The target is the same in experiment [3]. Briefly: OT_PPARg_PPARgSRC1_1440: Odyssey Thera (OT) 24-hour Protein-Complementation Assay for Peroxisome Proliferator-activated Receptor Gamma/ SRC-1 Co-activator (AID 2283388; active = hit-call score of the fitted dose curve at least 0.9, where 1 is the maximum;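 also: nuclear to cytoplasmic ratio of reconstituted Venus YFP fluorescence in fixed imaged cells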). The procedure, abridged:
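Readout is the 488 nm N/C fluorescence ratio from fixed, Draq5-stained HEK293T cells after 24 h compound exposure. Cells carried transiently transfected PPARg and SRC-1 fused to Venus fragments, transfected 48 h before treatment.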

Read-out in experiment [4]: Tumor necrosis factor receptor superfamily member 6 (Homo sapiens) (UniProt P25445)
The experiment is described as follows: LTEA_HepaRG_FAS: Life Technologies and Expression Analysis (LTEA) Assay for Fas cell surface death receptor (FAS) using HepaRG (AID 2283447). The following applies: mRNA level, 48 h; actives raise or lower the signal. A digest of the protocol:
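FAS transcript level was measured by TaqMan qRT-PCR against three housekeeping genes after 48 h chemical exposure. Cells were HepaRG, 0.5% DMSO vehicle, with a top concentration of 100 uM and half-log dilutions over eight points, in duplicate.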

Read-out in experiment [5]: Fatty acid synthase (Homo sapiens) (UniProt P49327)
The experiment is described as follows: LTEA_HepaRG_FASN: Life Technologies and Expression Analysis (LTEA) Assay for Fatty Acid Synthase (FASN) using HepaRG (AID 2283448). The following applies: mRNA level, 48 h; actives raise or lower the signal. A digest of the protocol: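 Cells were plated, cultured 48 h, switched to serum-free induction medium, then dosed in duplicate (max 100 uM, half-log dilutions, 0.5% DMSO) for 48 h. RNA was then isolated and FASN quantified by qRT-PCR.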

Read-out in experiment [6]: Cyclin D1 (CCND1), CCND1 (gene 595)
The experiment is described as follows: LTEA_HepaRG_CCND1: Life Technologies and Expression Analysis (LTEA) Assay for Cyclin D1 (CCND1) using HepaRG (AID 2283451). The conditions noted are these: mRNA level, 48 h; actives raise or lower the signal. A digest of the protocol: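 Expression of CCND1 was quantified by qRT-PCR on Fluidigm arrays using ACTB, GAPDH and POLR2A as reference genes. HepaRG cultures, plated 48 h beforehand, were dosed for 48 h at up to 100 uM (half-log, 8 points) in 0.5% DMSO.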

Read-out in experiment [7]: flavin-containing dimethylaniline monooxygenases 3 (FMO3), FMO3 (gene 2328)
Briefly: LTEA_HepaRG_FMO3: Life Technologies and Expression Analysis (LTEA) Assay for flavin-containing dimethylaniline monooxygenases 3 (FMO3) using HepaRG (AID 2283453). The conditions noted are these: mRNA level, 48 h; actives raise or lower the signal. The procedure, abridged: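 FMO3 transcript quantified by TaqMan qRT-PCR against three housekeeping genes after 48 h chemical exposure of HepaRG cells. Eight-point half-log series, top 100 uM, 0.5% DMSO vehicle; phenobarbital 1mM induction control; up- or down-regulation fitted.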

Read-out in experiment [8]: Cytochrome P450 (CYP1A1), CYP1A1 (gene 1543)
Briefly: LTEA_HepaRG_CYP1A1: Life Technologies and Expression Analysis (LTEA) Assay for Cytochrome P450 (CYP1A1) using HepaRG (AID 2283454). The conditions noted are these: mRNA level, 48 h; actives raise or lower the signal. The procedure, abridged:
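CYP1A1 transcript levels measured by Fluidigm qRT-PCR against three housekeeping genes, 48 h after chemical dosing of human HepaRG cells (highest concentration 100 uM, half-log steps, 0.5% DMSO vehicle). Gain or loss of signal fitted relative to DMSO.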

The nature of experiment [9]: CEETOX_H295R_11DCORT: CeeTox H295R High-throughput Steroidogenesis Assay for 11-Deoxycortisol (11DCORT) (AID 2283432). The conditions noted are these: actives raise or lower the signal. The procedure, abridged:
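Adrenal carcinoma line H295R, run per OECD 456 with minor changes, was forskolin-stimulated (10 uM, 48 h) before a 48 h chemical exposure at 0.1% DMSO. Secreted 11-deoxycortisol was quantified by HPLC-MS/MS.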

Experiment [10] is described as follows: CEETOX_H295R_OHPREG: CeeTox H295R High-throughput Steroidogenesis Assay for OH-Pregnenolone (OHPREG) (AID 2283434). The conditions noted are these: actives raise or lower the signal. The procedure, abridged: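 Secreted 17alpha-hydroxypregnenolone measured by HPLC-MS/MS after liquid-liquid extraction. Human adrenal H295R cells received 48 h forskolin (10 uM) stimulation before 48 h chemical exposure at 0.1% final DMSO; MTT viability in same wells; bidirectional fit against DMSO.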

Experiment [11] in a line: CEETOX_H295R_CORTIC: CeeTox H295R High-throughput Steroidogenesis Assay for Corticosterone (CORTIC) (AID 2283437). The following applies: actives raise or lower the signal. A digest of the protocol: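 Medium corticosterone was quantified by tandem mass spectrometry following 48 hours of chemical exposure (0.1% DMSO) in human H295R cells previously stimulated 48 hours with 10 uM forskolin. Viability checked by MTT; chemicals diluted and retested when viability fell below 70%.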

A short description of experiment [12]: CEETOX_H295R_CORTISOL: CeeTox H295R High-throughput Steroidogenesis Assay for Cortisol (AID 2283438). The conditions noted are these: actives raise or lower the signal. A digest of the protocol:
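Cortisol synthesis by H295R cells is measured 48 h after chemical dosing, following a 48 h stimulation with 10 uM forskolin. Hormone is extracted and quantified by HPLC-MS/MS, and activity is fitted bidirectionally against the DMSO control.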

A short description of experiment [13]: CEETOX_H295R_DOC: CeeTox H295R High-throughput Steroidogenesis Assay for DOC (AID 2283439). The conditions noted are these: actives raise or lower the signal. The procedure, abridged: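 Steps: seed H295R, adhere overnight; 10 uM forskolin 48 h; replace with chemical medium (0.1% DMSO) 48 h; collect medium, MTBE extraction, HPLC-MS/MS for DOC. Viability then checked by MTT; cytotoxic chemicals diluted until viability ≥70%.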

The nature of experiment [14]: CEETOX_H295R_ESTRADIOL: CeeTox H295R High-throughput Steroidogenesis Assay for Estradiol (AID 2283440).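 Also: estradiol secreted into medium quantified by LC-MS/MS after dansyl derivatisation.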 The following applies: actives raise or lower the signal. The procedure, abridged: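 Estradiol in spent medium measured by LC-MS/MS after dansyl chloride derivatisation. Forskolin-primed (10 uM, 48 h) human adrenal H295R cells received test chemical 48 h at 0.1% DMSO; concentrations lowered until MTT viability >/=70%.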

Experiment [15] is described as follows: CEETOX_H295R_ESTRONE: CeeTox H295R High-throughput Steroidogenesis Assay for Estrone (AID 2283441). The conditions noted are these: actives raise or lower the signal. The procedure, abridged: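 Estrone secreted into medium quantified by LC-MS/MS after dansyl chloride derivatization, following 48 h chemical exposure (0.1% DMSO final) of forskolin-prestimulated (10 uM, 48 h) H295R cells; gain or loss fitted against DMSO; MTT viability in same wells.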

Experiment [16] is described as follows: CEETOX_H295R_PROG: CeeTox H295R High-throughput Steroidogenesis Assay for Progesterone (PROG) (AID 2283442). The following applies: actives raise or lower the signal. A digest of the protocol: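 Progesterone secreted by human H295R cells was measured by LC-MS/MS following 48 h chemical exposure at 0.1% DMSO, preceded by 48 h forskolin (10 uM) stimulation. Same-well MTT viability; cytotoxic concentrations diluted 10- or 100-fold and retested.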

Read-out in experiment [17]: Cyclin D2 (CCND2), CCND2 (gene 894)
The experiment is described as follows: LTEA_HepaRG_CCND2: Life Technologies and Expression Analysis (LTEA) Assay for Cyclin D2 (CCND2) using HepaRG (AID 2283449). The following applies: mRNA level, 48 h; actives raise or lower the signal. A digest of the protocol: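 CCND2 transcript levels, quantified by qRT-PCR and normalised to three housekeeping genes, were fitted bidirectionally against 0.5% DMSO. HepaRG cultures were dosed 48 h in duplicate with an 8-point half-log series up to 100 uM.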

Read-out in experiment [18]: Cyclin Dependent Kinase Inhibitor 1A (CDKN1A), CDKN1A (gene 1026)
Briefly: LTEA_HepaRG_CDKN1A: Life Technologies and Expression Analysis (LTEA) Assay for Cyclin Dependent Kinase Inhibitor 1A (CDKN1A) using HepaRG (AID 2283450). The conditions noted are these: mRNA level, 48 h; actives raise or lower the signal. The procedure, abridged: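 Expression quantified by Fluidigm qRT-PCR with ACTB, GAPDH and POLR2A normalization, fitted bidirectionally against 0.5% DMSO. Cells: HepaRG, plated 48 h then treated 48 h in serum-free induction medium, top concentration 100 uM with half-log dilutions.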

Read-out in experiment [19]: catalase (CAT), CAT (gene 847)
The experiment is described as follows: LTEA_HepaRG_CAT: Life Technologies and Expression Analysis (LTEA) Assay for catalase (CAT) using HepaRG (AID 2283452). The conditions noted are these: mRNA level, 48 h; actives raise or lower the signal. A digest of the protocol: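 Expression of CAT was quantified by TaqMan qRT-PCR with ACTB/GAPDH/POLR2A normalization after 48 h chemical exposure of HepaRG. Eight-point half-log series, top 100 uM, in 0.5% DMSO; gain or loss fitted against vehicle.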

Inconclusive results are not listed. More than one record can exist for a structure, and the calls need not agree. Active and inactive are the calls of the source. The calls were made as follows, unless noted: active = hit-call score of the fitted dose curve at least 0.9, where 1 is the maximum; inactive = score below 0.9.

Sequence of Fatty acid synthase (Homo sapiens) (P49327 whole entry, looked up): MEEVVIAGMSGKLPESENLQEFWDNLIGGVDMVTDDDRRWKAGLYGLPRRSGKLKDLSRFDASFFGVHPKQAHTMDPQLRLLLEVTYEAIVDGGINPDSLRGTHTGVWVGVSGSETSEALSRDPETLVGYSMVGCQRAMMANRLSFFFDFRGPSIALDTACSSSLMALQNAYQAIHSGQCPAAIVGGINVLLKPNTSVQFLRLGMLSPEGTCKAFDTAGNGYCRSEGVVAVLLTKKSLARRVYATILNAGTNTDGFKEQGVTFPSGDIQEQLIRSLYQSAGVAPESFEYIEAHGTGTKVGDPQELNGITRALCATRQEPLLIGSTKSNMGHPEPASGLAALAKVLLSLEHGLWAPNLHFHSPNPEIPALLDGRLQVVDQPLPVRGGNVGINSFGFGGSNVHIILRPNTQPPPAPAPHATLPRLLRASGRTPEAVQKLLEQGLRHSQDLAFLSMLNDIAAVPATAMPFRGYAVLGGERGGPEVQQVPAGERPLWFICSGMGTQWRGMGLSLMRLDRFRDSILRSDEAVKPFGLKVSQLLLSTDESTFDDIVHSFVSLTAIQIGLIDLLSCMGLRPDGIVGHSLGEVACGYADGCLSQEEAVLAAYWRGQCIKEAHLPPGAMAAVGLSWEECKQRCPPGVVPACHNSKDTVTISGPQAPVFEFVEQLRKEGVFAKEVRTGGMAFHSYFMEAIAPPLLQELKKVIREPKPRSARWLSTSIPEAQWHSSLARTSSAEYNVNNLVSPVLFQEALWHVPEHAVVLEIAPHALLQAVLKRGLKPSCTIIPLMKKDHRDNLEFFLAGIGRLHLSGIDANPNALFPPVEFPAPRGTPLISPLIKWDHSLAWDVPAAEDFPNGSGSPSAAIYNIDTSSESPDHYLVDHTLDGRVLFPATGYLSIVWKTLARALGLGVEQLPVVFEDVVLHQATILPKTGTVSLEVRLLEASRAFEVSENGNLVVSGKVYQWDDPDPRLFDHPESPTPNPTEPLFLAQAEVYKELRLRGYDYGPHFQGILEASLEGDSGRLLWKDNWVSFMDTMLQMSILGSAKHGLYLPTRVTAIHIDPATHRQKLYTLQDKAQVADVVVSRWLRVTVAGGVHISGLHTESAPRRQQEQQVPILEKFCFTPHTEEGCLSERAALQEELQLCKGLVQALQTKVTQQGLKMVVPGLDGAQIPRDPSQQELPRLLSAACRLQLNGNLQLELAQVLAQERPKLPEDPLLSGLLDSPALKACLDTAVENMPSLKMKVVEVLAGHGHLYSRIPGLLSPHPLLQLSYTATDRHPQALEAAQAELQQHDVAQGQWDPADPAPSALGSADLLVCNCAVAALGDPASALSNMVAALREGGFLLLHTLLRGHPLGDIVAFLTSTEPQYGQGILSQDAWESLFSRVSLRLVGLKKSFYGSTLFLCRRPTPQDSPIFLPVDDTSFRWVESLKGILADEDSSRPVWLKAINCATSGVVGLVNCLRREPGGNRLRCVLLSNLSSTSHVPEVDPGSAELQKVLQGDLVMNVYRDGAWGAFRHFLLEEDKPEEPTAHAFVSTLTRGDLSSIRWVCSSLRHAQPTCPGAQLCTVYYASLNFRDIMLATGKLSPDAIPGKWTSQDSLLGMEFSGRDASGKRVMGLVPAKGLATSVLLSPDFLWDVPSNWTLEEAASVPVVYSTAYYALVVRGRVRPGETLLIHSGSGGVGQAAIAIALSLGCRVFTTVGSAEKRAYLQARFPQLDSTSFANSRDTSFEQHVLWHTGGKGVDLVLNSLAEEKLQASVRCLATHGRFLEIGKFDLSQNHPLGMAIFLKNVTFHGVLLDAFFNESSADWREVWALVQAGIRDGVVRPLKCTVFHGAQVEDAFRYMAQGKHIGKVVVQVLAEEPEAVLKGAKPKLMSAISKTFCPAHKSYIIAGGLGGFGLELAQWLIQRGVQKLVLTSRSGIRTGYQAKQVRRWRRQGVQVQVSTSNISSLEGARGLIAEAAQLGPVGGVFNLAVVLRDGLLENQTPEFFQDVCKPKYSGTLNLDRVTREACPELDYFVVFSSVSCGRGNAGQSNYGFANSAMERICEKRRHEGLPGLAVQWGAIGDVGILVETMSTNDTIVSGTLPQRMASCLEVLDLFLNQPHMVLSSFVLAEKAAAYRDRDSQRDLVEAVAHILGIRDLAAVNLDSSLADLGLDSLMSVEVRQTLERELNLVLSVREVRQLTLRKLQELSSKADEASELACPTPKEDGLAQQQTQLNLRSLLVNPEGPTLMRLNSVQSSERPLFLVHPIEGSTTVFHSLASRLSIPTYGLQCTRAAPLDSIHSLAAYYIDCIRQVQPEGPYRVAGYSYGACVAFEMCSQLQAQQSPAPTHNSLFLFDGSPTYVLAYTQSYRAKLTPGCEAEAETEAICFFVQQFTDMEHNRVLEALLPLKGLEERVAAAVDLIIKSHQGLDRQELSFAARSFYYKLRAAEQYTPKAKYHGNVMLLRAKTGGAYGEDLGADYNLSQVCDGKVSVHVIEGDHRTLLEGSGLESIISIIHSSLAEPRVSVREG
Sequence of Peroxisome proliferator-activated receptor gamma (Homo sapiens) (P37231 whole entry, looked up, the tested form may be a part): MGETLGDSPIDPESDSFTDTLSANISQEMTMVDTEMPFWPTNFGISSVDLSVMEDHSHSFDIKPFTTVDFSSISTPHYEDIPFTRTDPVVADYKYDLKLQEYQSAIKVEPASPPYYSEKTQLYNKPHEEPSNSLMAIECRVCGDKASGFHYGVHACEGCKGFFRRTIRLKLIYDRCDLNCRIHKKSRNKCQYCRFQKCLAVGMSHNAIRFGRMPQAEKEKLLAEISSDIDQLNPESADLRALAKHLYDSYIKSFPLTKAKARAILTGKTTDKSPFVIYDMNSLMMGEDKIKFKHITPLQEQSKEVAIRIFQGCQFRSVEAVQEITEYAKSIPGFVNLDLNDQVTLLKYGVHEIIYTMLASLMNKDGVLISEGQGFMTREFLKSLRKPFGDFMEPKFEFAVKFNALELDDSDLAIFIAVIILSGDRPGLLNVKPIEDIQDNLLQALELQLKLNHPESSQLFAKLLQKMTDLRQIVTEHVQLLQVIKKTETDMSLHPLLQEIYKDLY

For `CC(C)(C)c1cccc(C(C)(C)C)c1O`, the outcome in experiment [1], in experiment [2], in experiment [3], in experiment [4], in experiment [5] and in experiment [6] was inactive. Moreover, the result in [7] and in experiment [8] was inactive.

`CCCCCCCCC(=O)O`: the result in experiment [1], in experiment [9], in [10], in experiment [11], in experiment [12] and in [13] was inactive. Moreover, the result in experiment [14], in experiment [15], in experiment [16], in [4], in experiment [5] and in experiment [17] was inactive. Further, the result in experiment [18], in experiment [6], in experiment [19], in [7] and in experiment [8] was inactive.

The AC50 is the midpoint of the concentration-response curve, whichever way the signal moves. On to `CCCCCCCCOC(=O)CCCCCCCCC(=O)OCCCCCCCC`, for which the compound was classed as inactive in experiment [1], in [2], in experiment [3], in experiment [4], in experiment [5] and in experiment [18]. Moreover, the compound was classed as inactive in experiment [6] and in [7]. Also, in [8], the AC50 is 30.3 µM (active).

Regarding `ClC1=C(Cl)C(Cl)(Cl)C(Cl)=C1Cl`, the call in [2], in experiment [3], in [4], in [5], in [17] and in experiment [18] was inactive. Moreover, the compound was classed as inactive in experiment [6], in experiment [7] and in experiment [8].

Turning to `OC1CCCCC1`, the outcome in experiment [1], in experiment [2], in experiment [3], in experiment [4], in experiment [5] and in experiment [6] was inactive. The compound was classed as inactive in experiment [7] and in [8].

`CCC(C)(C)C1CCC(O)CC1` (stereo not given): the compound was called inactive in [1], in experiment [2], in experiment [3], in experiment [4], in experiment [5] and in [17]. For the same compound, the result in experiment [6], in [7] and in experiment [8] was inactive.

As for `O=[N+]([O-])c1ccc(O)cc1`, the call in [2], in [3], in experiment [10], in experiment [16], in [4] and in experiment [5] was inactive. Further, the outcome in experiment [17], in experiment [18], in experiment [6], in [7] and in [8] was inactive. The AC50 in experiment [8] was 78.2 µM (active).

As to `CCCCOCCO`, the result in experiment [1], in experiment [2], in experiment [3], in [4], in experiment [5] and in experiment [17] was inactive. In addition, the compound was called inactive in experiment [6] and in experiment [7]. Further, the AC50 in experiment [8] was 50 µM (active).

Take `CCCOc1sc(C(=O)N2CCC(c3cc(CN)ccc3F)CC2)c(C)c1Br`: the compound was classed as inactive in [2], in [3], in [4], in [5], in [17] and in experiment [6]. The call in [19], in experiment [7] and in [8] was inactive.

(Values after PubChem BioAssay (EPA / NIEHS).)
